Some of the results follow. Active and inactive are the calls of the source.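 The calls were made as follows, unless noted: active = mean inhibition above 46.68%, the untreated control wells mean plus 3 SD; inactive = the rest.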
Legend:
[1] = target: Nuclear receptor coactivator 3 (Homo sapiens) (UniProt Q9Y6Q9); experiment: NCOA3 GAL4-fusion reporter inhibition – cell-based, luminescence, quadruplicate, confirmation (AID 588792;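 active = mean inhibition over 43.08%, the solvent-only control mean plus 3 SD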;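 also: 0% = DMSO treated cells and 100% = gossypol at 36 µM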); details: HEK293 GAL4-SRC3 luciferase reporter, at 3.6 µM, active compounds read high
Sequence of Nuclear receptor coactivator 3 (Homo sapiens) (Q9Y6Q9 whole entry, looked up, the tested form may be a part): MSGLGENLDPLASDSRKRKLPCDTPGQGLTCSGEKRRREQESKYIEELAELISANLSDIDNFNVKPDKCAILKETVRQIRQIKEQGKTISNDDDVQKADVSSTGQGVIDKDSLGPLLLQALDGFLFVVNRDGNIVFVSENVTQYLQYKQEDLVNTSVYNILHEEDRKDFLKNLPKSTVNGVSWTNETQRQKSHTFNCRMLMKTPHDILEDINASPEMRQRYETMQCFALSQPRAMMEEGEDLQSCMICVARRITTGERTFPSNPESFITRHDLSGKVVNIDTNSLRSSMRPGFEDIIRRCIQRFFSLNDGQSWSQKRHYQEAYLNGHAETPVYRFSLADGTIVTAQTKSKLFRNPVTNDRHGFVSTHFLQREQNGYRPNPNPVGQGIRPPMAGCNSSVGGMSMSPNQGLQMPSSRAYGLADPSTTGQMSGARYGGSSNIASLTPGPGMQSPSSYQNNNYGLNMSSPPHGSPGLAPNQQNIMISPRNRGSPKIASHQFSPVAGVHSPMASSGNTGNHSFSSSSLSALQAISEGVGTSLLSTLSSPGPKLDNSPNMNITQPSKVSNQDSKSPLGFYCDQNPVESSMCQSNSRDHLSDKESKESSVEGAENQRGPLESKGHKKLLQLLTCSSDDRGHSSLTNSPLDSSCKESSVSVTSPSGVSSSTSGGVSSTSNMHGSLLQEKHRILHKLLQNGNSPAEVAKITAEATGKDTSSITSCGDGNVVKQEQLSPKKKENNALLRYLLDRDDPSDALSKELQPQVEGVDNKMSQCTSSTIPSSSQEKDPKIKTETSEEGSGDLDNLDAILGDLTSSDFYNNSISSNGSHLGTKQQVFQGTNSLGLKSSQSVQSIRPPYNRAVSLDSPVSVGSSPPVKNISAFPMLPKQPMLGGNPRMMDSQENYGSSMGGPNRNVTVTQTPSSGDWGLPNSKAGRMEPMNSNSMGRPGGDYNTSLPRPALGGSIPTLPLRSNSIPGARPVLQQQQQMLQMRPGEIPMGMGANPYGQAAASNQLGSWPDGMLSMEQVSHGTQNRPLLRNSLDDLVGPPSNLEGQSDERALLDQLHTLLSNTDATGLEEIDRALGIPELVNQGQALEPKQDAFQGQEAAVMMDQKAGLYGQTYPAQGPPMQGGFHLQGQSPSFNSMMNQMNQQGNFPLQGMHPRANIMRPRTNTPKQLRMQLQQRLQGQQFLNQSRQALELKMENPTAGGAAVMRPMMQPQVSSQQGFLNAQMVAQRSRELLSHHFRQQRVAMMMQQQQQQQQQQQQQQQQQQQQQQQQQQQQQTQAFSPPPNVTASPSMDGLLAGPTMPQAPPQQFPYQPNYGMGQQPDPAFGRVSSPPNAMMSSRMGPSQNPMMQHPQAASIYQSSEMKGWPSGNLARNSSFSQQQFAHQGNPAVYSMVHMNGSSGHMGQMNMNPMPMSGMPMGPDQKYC

[2] = tested on: transactivating tegument protein VP16 (Human herpesvirus 1), Gal4-VP16 luciferase reporter; experiment: repression of VP16-driven luciferase reporter – cell-based, luminescence, high throughput, counter-screen for SRC3 inhibitor project (AID 588794; in the data active = inhibition above about 30%); details: mammalian cells, at 3.6 µM, active compounds read high
[3] = target: Nuclear receptor coactivator 1 (Homo sapiens) (UniProt Q15788); experiment: NCOA1 GAL4-fusion reporter inhibition – cell-based, luminescence, quadruplicate, confirmation (AID 588820); details: HEK293 GAL4-SRC1 luciferase reporter, at 3.6 µM, active compounds read high;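 also: 0% = DMSO wells and 100% = gossypol 36 µM treated wells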
Sequence of Nuclear receptor coactivator 1 (Homo sapiens) (Q15788 whole entry, looked up, the tested form may be a part): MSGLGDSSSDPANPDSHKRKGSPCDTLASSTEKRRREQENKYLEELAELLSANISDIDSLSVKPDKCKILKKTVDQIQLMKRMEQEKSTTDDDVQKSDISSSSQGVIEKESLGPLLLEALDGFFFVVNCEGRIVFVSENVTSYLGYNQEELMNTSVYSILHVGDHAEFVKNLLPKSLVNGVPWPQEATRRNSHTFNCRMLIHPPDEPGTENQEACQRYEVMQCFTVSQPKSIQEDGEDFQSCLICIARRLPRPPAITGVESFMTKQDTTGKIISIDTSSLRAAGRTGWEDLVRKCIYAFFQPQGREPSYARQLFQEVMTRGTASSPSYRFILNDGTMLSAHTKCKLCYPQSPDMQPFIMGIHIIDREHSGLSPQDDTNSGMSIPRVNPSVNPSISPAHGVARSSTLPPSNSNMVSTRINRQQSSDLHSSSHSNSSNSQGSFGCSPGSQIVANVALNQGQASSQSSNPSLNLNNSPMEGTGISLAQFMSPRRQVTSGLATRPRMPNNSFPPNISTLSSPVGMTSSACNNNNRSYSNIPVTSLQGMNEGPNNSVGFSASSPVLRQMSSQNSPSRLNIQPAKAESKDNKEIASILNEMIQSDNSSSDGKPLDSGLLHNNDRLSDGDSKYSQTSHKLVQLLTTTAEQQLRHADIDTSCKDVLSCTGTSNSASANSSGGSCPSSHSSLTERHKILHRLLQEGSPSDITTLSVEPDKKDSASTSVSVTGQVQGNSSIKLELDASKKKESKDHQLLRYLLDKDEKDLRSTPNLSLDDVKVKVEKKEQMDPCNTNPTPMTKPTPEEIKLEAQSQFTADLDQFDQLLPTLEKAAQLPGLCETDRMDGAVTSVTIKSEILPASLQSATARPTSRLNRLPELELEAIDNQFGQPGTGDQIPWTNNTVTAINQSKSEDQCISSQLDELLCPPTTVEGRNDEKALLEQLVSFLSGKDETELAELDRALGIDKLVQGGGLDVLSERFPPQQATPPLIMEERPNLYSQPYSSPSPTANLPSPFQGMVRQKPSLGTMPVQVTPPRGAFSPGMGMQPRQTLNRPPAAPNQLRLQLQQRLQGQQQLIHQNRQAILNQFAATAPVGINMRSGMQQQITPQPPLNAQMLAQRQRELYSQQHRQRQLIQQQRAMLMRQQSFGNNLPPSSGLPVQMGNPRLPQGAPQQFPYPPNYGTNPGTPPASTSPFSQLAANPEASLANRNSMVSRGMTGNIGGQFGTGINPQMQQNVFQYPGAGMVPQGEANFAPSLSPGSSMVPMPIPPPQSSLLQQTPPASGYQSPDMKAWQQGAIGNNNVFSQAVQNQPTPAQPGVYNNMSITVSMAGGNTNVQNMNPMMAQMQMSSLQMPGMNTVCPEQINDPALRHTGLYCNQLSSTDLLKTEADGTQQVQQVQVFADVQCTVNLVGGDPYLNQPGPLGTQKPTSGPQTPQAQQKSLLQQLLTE

[4] = repression of VP16-driven luciferase reporter – cell-based, luminescence, high throughput, counter-screen for SRC1 inhibitor project (AID 588824; in the data active = inhibition above about 25%); details: cell-based VP16 transactivation luciferase luminescence; at 3.6 µM; active compounds read high
[5] = StAR promoter reporter inhibitors, counter-screen for LRH-1 inverse agonist project, cell-based, luminescence, high throughput (AID 651611; in the data active = inhibition above about 28%); details: StAR promoter luciferase reporter counterscreen, at 3.6 µM, active compounds read high
[6] = target: Nuclear receptor subfamily 5 group A member 2 (Homo sapiens) (UniProt O00482); experiment: NR5A2 activity suppression in reporter cells – cell-based, luminescence, confirmation (AID 651613; in the data active = inhibition above about 42%;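 also: HEK293T cells co-transfected with LRH-1 and StAR promoter luciferase reporter; 0% = vehicle wells and 100% = parental cells lacking receptor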); details: cell-based LRH-1 luciferase reporter, inverse agonism; at 3.6 µM; active compounds read high
Sequence of Nuclear receptor subfamily 5 group A member 2 (Homo sapiens) (O00482 whole entry, looked up): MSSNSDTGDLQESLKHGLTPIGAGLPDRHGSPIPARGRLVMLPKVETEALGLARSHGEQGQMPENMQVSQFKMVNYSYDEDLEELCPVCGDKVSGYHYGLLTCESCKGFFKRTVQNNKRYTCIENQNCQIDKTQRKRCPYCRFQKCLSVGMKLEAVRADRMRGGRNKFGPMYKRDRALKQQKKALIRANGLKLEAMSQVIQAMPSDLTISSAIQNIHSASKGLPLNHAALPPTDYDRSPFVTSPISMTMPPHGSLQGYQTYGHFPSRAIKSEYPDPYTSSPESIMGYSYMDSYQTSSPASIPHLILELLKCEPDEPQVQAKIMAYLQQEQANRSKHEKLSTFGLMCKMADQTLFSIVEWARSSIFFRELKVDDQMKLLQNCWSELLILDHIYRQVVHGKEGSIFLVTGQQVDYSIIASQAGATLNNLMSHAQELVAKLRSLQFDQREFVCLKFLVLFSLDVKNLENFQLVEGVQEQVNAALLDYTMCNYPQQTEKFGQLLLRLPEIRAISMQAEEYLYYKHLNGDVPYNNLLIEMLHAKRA

[7] = target: Steroidogenic factor 1 (Homo sapiens) (UniProt Q13285); experiment: inverse agonism at SF1 nuclear receptor – cell-based, luminescence, high throughput, counter-screen for LRH-1 inverse agonist project (AID 651614; in the data active = inhibition above about 44%;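 also: cells cotransfected with StAR promoter reporter and SF1 expression vector; 0% = vehicle on cells with receptor and 100% = vehicle on cells lacking receptor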); details: cell-based SF1 luciferase reporter, at 3.6 µM, active compounds read high
Sequence of Steroidogenic factor 1 (Homo sapiens) (Q13285 whole entry, looked up, the tested form may be a part): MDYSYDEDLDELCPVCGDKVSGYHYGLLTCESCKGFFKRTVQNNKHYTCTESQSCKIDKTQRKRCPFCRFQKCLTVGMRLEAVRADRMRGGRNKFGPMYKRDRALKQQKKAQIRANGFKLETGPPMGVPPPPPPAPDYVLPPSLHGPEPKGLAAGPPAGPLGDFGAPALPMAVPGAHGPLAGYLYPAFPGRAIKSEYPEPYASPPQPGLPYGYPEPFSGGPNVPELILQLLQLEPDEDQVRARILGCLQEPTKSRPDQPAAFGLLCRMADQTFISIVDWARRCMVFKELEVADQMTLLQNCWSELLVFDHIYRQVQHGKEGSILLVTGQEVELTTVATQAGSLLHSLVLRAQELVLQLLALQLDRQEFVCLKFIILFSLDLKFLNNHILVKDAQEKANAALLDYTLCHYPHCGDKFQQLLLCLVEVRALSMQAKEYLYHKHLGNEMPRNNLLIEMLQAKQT

[8] = compounds suppressing VP16-driven luciferase signal – cell-based, luminescence, high throughput, counter-screen for LRH-1 inverse agonist project (AID 651615; in the data active = inhibition above about 33%); details: Gal4-VP16 luciferase reporter cells, at 3.6 µM, active compounds read high
[9] = target: Photoreceptor-specific nuclear receptor (Homo sapiens) (UniProt Q9Y5X4); experiment: retest of NR2E3-NCOR disrupting agonists – cell-based, luminescence, CHO-S two-hybrid, confirmation (AID 624378;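 active = average inhibition above a cutoff equal to the mean inhibition of all tested compounds plus one SD, cut at about 70% in these data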;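 also: 0% = DMSO in NR2E3 cells and 100% = DMSO in cells lacking NR2E3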); details: CHO-S mammalian two-hybrid NR2E3-NCOR, luciferase luminescence; at 3.98 µM; active compounds read high
Sequence of Photoreceptor-specific nuclear receptor (Homo sapiens) (Q9Y5X4 whole entry, looked up, the tested form may be a part): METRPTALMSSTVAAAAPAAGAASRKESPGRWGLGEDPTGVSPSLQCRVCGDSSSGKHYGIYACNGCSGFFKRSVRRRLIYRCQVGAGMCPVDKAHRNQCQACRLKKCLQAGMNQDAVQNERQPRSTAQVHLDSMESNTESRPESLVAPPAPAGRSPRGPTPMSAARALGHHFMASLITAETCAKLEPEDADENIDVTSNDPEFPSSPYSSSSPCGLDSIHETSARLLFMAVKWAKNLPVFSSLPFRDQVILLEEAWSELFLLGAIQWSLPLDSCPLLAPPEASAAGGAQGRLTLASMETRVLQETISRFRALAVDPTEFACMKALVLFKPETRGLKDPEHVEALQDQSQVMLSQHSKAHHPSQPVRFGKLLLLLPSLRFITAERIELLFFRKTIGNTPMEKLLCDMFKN

[10] = nonselective effects on VP16 transactivation – cell-based, luminescence, CHO-S, high throughput, counter-screen for NR2E3 agonist project, confirmation (AID 624379;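 active = mean inhibition above a cutoff equal to the average over all tested compounds plus one standard deviation, cut at about 70% in these data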;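 also: luciferase from a UAS reporter driven by GAL4-VP16 transactivation; 0% = DMSO with VP16-transfected cells and 100% = DMSO with cells lacking VP16; higher means less reporter light so more repression of VP16 activity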); details: CHO-S GAL4-VP16 luciferase reporter, at 3.98 µM, active compounds read high
[11] = tested on: transactivating tegument protein VP16 (Human herpesvirus 1); experiment: compounds suppressing VP16-driven luciferase signal – cell-based, luminescence, single concentration, counter-screen for SRC2 inhibitor project (AID 652007; in the data active = inhibition above about 36%); details: cell-based VP16 transactivation luciferase reporter, at 8.9 µM, active compounds read high
[12] = target: Nuclear receptor coactivator 2 (Homo sapiens) (UniProt Q15596); experiment: inhibition of GAL4-SRC2 driven luciferase expression – cell-based, luminescence, HEK293, triplicate, confirmation (AID 652008;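 active = mean inhibition above 46.5%, the solvent-only control mean plus 3 SD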;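 also: 0% = DMSO-treated cells and 100% = Gossypol at 36 µM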); details: HEK293 GAL4-SRC2 luciferase reporter, at 8.9 µM, active compounds read high

Measured: inhibition

CN(C)CC(C(=O)c1ccccc1)c1ccccc1 (stereo not drawn)
inactive: [1] 38.8% | [3] 32%
active: [2] 46.8% | [4] 41.8%

O=C(N/N=C/c1cc(Cl)ccc1O)C(=O)Nc1ccccc1OC(F)(F)C(F)F
active: [2] 38.3% | [4] 44.3%
inactive: [1] 29.3% | [3] 37.7%

CN(c1ncnc(N)c1[N+](=O)[O-])C1CCS(=O)(=O)C1 (stereo not drawn)
active: [1] 55.2% | [2] 35.7% | [3] 52.7% | [4] 34.1%

O=C(Nc1cccc(S(=O)(=O)Nc2ccccc2Cl)c1)c1ccc(Cl)nc1
active: [4] 32.2%
inactive: [1] -1.42% | [2] 27.7% | [3] 5.83%

CC1CCN(Cc2c(C(=O)N/N=C/c3cc(Br)ccc3O)nnn2-c2nonc2N)CC1
active: [1] 75.4% | [2] 83.5% | [3] 84.8% | [4] 81.9%

C#CCN(C[C@@H]1[C@@H](OC(=O)NCCCCCC)[C@@H](OC(=O)NCCCCCC)Cn2c(=O)ccc(=O)n21)S(=O)(=O)c1ccc(C)cc1
active: [2] 31.7% | [4] 33.4%
inactive: [1] 23.3% | [3] 23.8%

O=C(NNc1ccccc1)C(=O)NNc1ccccc1
active: [2] 49.3% | [4] 48.9%
inactive: [1] 25.6% | [3] 8.21%

C=CCOc1ccccc1CNc1ccc2c(c1)OCCO2
inactive: [1] 25.2% | [2] 12.4% | [3] -17.1% | [4] -30.1%

CC(=O)c1cccc(NC(=O)Nc2cccnc2)c1
active: [1] 64.6% | [2] 36.1% | [3] 58% | [4] 33.6%

CCCOc1ccc(/C=N/Nc2ccccc2[N+](=O)[O-])c(O)c1
inactive: [1] 27.7% | [2] 5% | [3] -59.5% | [4] -39.9%

O=C(Nc1c(-c2ccccc2)[nH][nH]c1=O)c1cccc(C(F)(F)F)c1
inactive: [1] 15.3% | [2] 6.35% | [3] 22% | [4] 0.94%

CCCC(=O)NC(c1ccccc1OC)c1ccc2cccnc2c1O (stereo not drawn)
active: [1] 61.1% | [2] 37.8% | [3] 52.2% | [4] 41.9%

Cc1c(Cl)c([N+](=O)[O-])nn1Cc1ccc(C(=O)N/N=C\c2cc(Cl)ccc2O)o1
active: [1] 57.4% | [2] 48.7% | [3] 55.5% | [4] 52.9%

Cc1cccc[n+]1CC(=O)/C=C1\N(C)c2ccccc2C1(C)C
inactive: [1] 8.01% | [2] 20.6% | [3] -9.04% | [4] 23.5%

Cc1ccc(C2CC(C(F)(F)F)n3nc(C(=O)NCc4c(C)nn(C)c4C)c(Cl)c3N2)cc1 (stereo not drawn)
inactive: [1] 7.71% | [2] 15.1% | [3] -7% | [4] 10.9%

COc1ccc(-c2cn[nH]c2N)c(OC)c1
active: [1] 59.7% | [2] 50.5% | [4] 41.7%
inactive: [3] 43.9%

O=C1C(Nc2ccccc2)=C(N2CCCCC2)C(=O)c2ccccc21
active: [2] 39.6% | [4] 35.9%
inactive: [1] 19.4% | [3] 44.4% | [5] -2.41% | [6] 22.5% | [7] 6.41% | [8] 12.1%

CCN1/C(=C/c2ccc3cc(C)ccc3[n+]2CC)Sc2cc(C)c(C)cc21
active: [2] 65.4% | [4] 58.4% | [5] 55.6% | [6] 87.4% | [7] 83.1% | [8] 75.5%
inactive: [1] 38.9% | [3] 18.8%

CN(C)c1ccc(/C=C/c2ccc3ccccc3n2)cc1
inactive: [1] 33.3% | [2] 29% | [3] 0.35% | [4] 14.3% | [8] 29.4%
active: [5] 55.6% | [6] 59.3% | [7] 72.4%

Cc1ccc2[nH]c3nc(N/N=C/c4cccc(O)c4)nnc3c2c1
inactive: [1] 35.7% | [3] 27.8%
active: [2] 54.6% | [4] 48.2% | [5] 51% | [6] 65.6% | [7] 63.6% | [8] 69.8%

Cc1[nH]c(=O)c(C(=O)/C=C/c2ccccc2)c2c1CCCC2
inactive: [9] 24.6% | [10] 48%
active: [1] 66.8% | [2] 56.1% | [3] 70.5% | [4] 57.9% | [5] 54.4% | [6] 71.7% | [7] 68.2% | [8] 74.8% | [11] 50.1% | [12] 63.9%

Source: PubChem BioAssay
